About 2,000 (0.91%) of roughly 220,000 compounds were called active. Roughly 2% stayed inconclusive and do not appear here. These entries were drawn from the full list. Measured potencies and affinities stand elsewhere. Values without a mark were called inactive. No stated cut-off is given here; in the data, inconclusive means inhibition above about 80% without an active follow-up result; inactive means below that; test concentration not stated here.
Experiment: M. tuberculosis H37Rv growth inhibitors, H37Rv strain (AID 1626);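 further: bacteria incubated seven days before Alamar blue readout; 0% = bacteria only wells and 100% = bacteria with antibiotic wells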
Conditions: hits give high values, concentration not given here

| SMILES | inhibition |
| --- | --- |
| O=C(NCCc1ccccc1)C1CC(=O)N(C2CCCCCC2)C1 (stereo unspecified) | -3.62% |
| COC(=O)C1=C(c2ccccc2)C[C@@H]2CC[C@H]1N2C(=O)NCC1CC1 | -3.96% |
| O=C(OCc1ccc(Cl)cc1)c1cnccn1 | 13.5% |
| COC(=O)c1ccc(COC(=O)c2cnccn2)cc1 | 16.3% |
| O=[N+]([O-])c1cccc(-c2noc(-c3cccs3)n2)c1 | 0.93% |
| O=C(NCc1n[nH]c(=S)n1Cc1ccccc1)c1ccc(Cl)cc1Cl | 7.03% |
| COc1cccc(C2c3c(oc4ccccc4c3=O)C(=O)N2c2ccccn2)c1 (stereo unspecified) | -5.48% |
| COc1cc(OC)c(S(=O)(=O)NCc2ccco2)cc1S(=O)(=O)NCc1ccco1 | 1.4% |
| Cc1ccc(Cl)cc1NC(=O)COC(=O)c1ccc(N2CCCC2)c([N+](=O)[O-])c1 | -3.66% |
| Cc1ccc(-c2nn(-c3cccc(F)c3)cc2CN(Cc2nccn2C)C(C)C)o1 | 22.5% |
| CCN1CC(CN(C)Cc2cn(-c3cccc(C)c3)nc2-c2cccc(F)c2)CC1=O (stereo unspecified) | 15.3% |
| Cc1cccc(-n2cc(CN3CCN(c4ccccn4)CC3)c(-c3cccc(F)c3)n2)c1 | 15.4% |
| Cc1cccc(-n2cc(CN3CCN(Cc4nccn4C)CC3)c(-c3cccc(F)c3)n2)c1 | 27% |
| CCOC(=O)N1CCC(N(CCN(C)C)C(=S)Nc2cccc(OC)c2)CC1 | 10% |
| CCn1ccnc1CNC(=O)c1cc(COc2ccc(F)cc2F)on1 | 13.2% |
| O=C(NC1=NCCS1)c1cc2ccccc2o1 | -1.2% |
| COc1ccccc1NC(=S)NC(=O)c1ccc(-c2ccc(Cl)cc2)o1 | 79.3% |
| CCn1nnc(NC(=O)Cc2ccc(Cl)cc2)n1 | -0.3% |
| CCc1nnc(NC(=O)c2ccc(-c3ccc(Cl)cc3)o2)s1 | 3.33% |
| CC(=O)N1CCN(C(=S)c2ccc(-c3ccc(Cl)cc3)o2)CC1 | 4.85% |
| CCCn1nnc(NC(=O)c2ccc(-c3cccc(Cl)c3)o2)n1 | 0.76% |
| CCOC(=O)c1cc(CC)sc1N1C(=O)CC(Sc2ncccc2C(=O)O)C1=O (stereo unspecified) | 2.89% |
| Cc1ccc(S(=O)(=O)N(C)C)cc1NC(=O)C1CCC1 | -2.34% |
| CCOc1ccc(N(CC(=O)Nc2c(C)cccc2C)S(=O)(=O)c2c(C)[nH]c(=O)[nH]c2=O)cc1 | 7.56% |

| SMILES | inhibition |
| --- | --- |
| CC(C)Cn1c(N2CCN(C(=O)c3cccs3)CC2)nc2ccccc21 | -13.3% |
| CCn1c(N2CCN(C(=O)/C=C/c3ccccc3)CC2)nc2ccccc21 | 0.45% |
| CCOc1ccc(CC(=NCCc2ccccc2)C2=C(O)CC(C)(C)CC2=O)cc1OCC | 6.31% |
| CCn1c(SCC(=O)Nc2ccc3c(c2)OCCO3)nnc1-c1c[nH]c2ccccc12 | -6.16% |
| O=C(Nc1nnc(-c2cccs2)o1)c1ccco1 | 71.2% |
| O=C(Nc1nn[nH]n1)c1cccc(Oc2ccccc2)c1 | -4.2% |
| O=C(Nc1cccc(C(F)(F)F)c1)c1cc(-c2cccs2)on1 | -6.91% |
| COc1cccc(C(=O)Nc2nnc(-c3cccs3)s2)c1 | 8.53% |
| CCCCNc1ccc(S(N)(=O)=O)cc1[N+](=O)[O-] | -3.02% |
| COC(=O)C1C(O)=C(C=Nc2ccccc2)C(=O)CC1(C)C (stereo unspecified) | 18% |
| COC(=O)C1C(O)=C(C=Nc2cccc3ccccc23)C(=O)CC1(C)C (stereo unspecified) | 55% |
| CC1CCN(C(=O)c2ccc(N3CC4CC(C3)c3cccc(=O)n3C4)c([N+](=O)[O-])c2)CC1 (stereo unspecified) | -2.48% |
| Nc1cc(=O)[nH]c(SCC(=O)Nc2ccccc2Sc2ccccc2)n1 | 0.31% |
| Nn1c(SCc2ccc(F)cc2)nnc1-c1cccnc1 | 0.75% |
| Cc1nc(/N=C(\N)Nc2ccccc2)nc2ccccc12 | -4.15% |
| Cc1cc(C)c2nc(/N=C(\N)NC(=O)c3ccccc3)nc(C)c2c1 | 5.97% |
| Cc1ccc2nc(N=C(N)N)nc(C)c2c1 | 8.48% |
| CCCC(=O)N/C(N)=N/c1nc(C)c2cc(C)ccc2n1 | 31.5% |
| O=C(NCCNC(=O)c1ccc([N+](=O)[O-])cc1)c1ccncc1 | -5.65% |
| O=S(=O)(Nc1cccc2cn[nH]c12)c1ccc(F)cc1 | -1.2% |
| C/C(=N\OCC(=O)NC12CC3CC(CC(C3)C1)C2)c1cc2ccccc2o1 | 24.4% |
| CC(=O)NCCOc1ccc2oc3ccccc3c2c1 | 14.2% |
| O=C(c1ccccc1)N1CCCC(C(=O)N2CCN(c3ccccc3)CC2)C1 (stereo unspecified) | -13.7% |
| CC(=O)N(C)c1ccc(OCC(O)Cn2c3ccc(Cl)cc3c3cc(Cl)ccc32)cc1 (stereo unspecified) | -0.39% |

| SMILES | inhibition |
| --- | --- |
| OC(COCC(F)(F)C(F)(F)C(F)(F)C(F)F)Cn1c2ccccc2c2ccccc21 (stereo unspecified) | 47.2% |
| CCn1c(SCC(=O)Nc2nc(C)cs2)nnc1-c1cccnc1 | 10.4% |
| O=C(NCc1cccnc1)c1ccc(-c2ccc(Cl)cc2)o1 | -1.29% |
| O=C(NCc1cccnc1)/C(=C/c1ccc(-c2cccc(Cl)c2)o1)S(=O)(=O)c1ccccc1 | 56.8% |
| CC(=O)Nc1nc2ccccc2n1CCN(C)C | -1.12% |
| CCS(=O)(=O)c1nc2ccccc2n1Cc1ccccc1Cl | 0.3% |
| CC(=O)NCCCc1nc2ccccc2n1Cc1ccccc1C | -3.1% |
| Cc1ccccc1Cn1c(C(C)O)nc2ccccc21 (stereo unspecified) | 1.24% |
| CC(=O)NCc1nc2ccccc2n1Cc1ccccc1C | -1.94% |
| CCC(=O)Nc1nonc1-c1nc2ccccc2n1Cc1cccc2ccccc12 | 20.3% |
| CCn1c(NCc2ccccc2Cl)nc2ccccc21 | 1.72% |
| CC(=O)NCCc1nc2ccccc2n1Cc1ccccc1 | 2.23% |
| Cc1cc(C)c(C(=O)Nc2ccc(Br)c(C(F)(F)F)c2)c(C)c1 | 50.8% |
| C=CCN(C(=O)CNC(=O)c1ccco1)C(C(=O)NC1CCCCC1)c1ccccc1 (stereo unspecified) | -3.02% |
| COc1ccc2nc3sc(C(=O)NCCN4CCc5ccccc5C4)cc3cc2c1 | 11.3% |
| Cn1c(CCNC(=O)OC(C)(C)C)n[nH]c1=S | -7.46% |
| CC12CCC(C(=O)Nc3ccccc3N3CCOCC3)(CC1=O)C2(C)C (stereo unspecified) | -3.66% |
| O=c1[nH][nH]cc1C=Nc1ccc(Cl)cc1 | 4.25% |
| COc1cccc(N=Cc2c[nH][nH]c2=O)c1 | -5.96% |
| C/[N+]([O-])=C/c1c(OCc2ccc(Cl)cc2Cl)ccc2ccccc12 | 10.9% |
| Cc1c(C(=O)Nc2ccc(F)cc2)c2ccccn2c1CCc1ccncc1 | 1.73% |
| Cc1ccc(C)c(Cn2c(=O)n(CCC(=O)NCc3ccco3)c(=O)c3sccc32)c1 | -2.02% |
| O=C1CC(c2ccco2)CC2=C1C(c1ccccc1)n1nc(C(F)(F)F)nc1N2 (stereo unspecified) | 2.19% |
| CCOC(=O)c1sc(NC(=O)COC(=O)CNC(=O)C2CCCCC2)c(C(=O)OCC)c1C | -1.65% |

| SMILES | inhibition |
| --- | --- |
| O=C(COc1nc2ccccc2nc1N1CCOCC1)NC1CCCCC1 | 5.49% |
| CC(=O)Nc1ccc(S(=O)(=O)N2CCN(c3nnnn3-c3ccccc3)CC2)cc1 | -0.88% |
| O=S(=O)(CS(=O)(=O)c1ccc(Cl)cc1)c1ccc(Cl)cc1 | 6.17% |
| c1ccc(-c2nc(C3CCCCC3)no2)cc1 | 3.47% |
| c1ccc(-c2cc(-c3nc(-c4ccccn4)no3)c3ccccc3n2)cc1 | 9.71% |
| O=C(CN1CCCCC1)c1ccc(OC(F)F)cc1 | -5.74% |
| c1ccc(N2CCOCC2)c(Nc2nc3ccccc3n3cnnc23)c1 | 8.42% |
| c1ccc(N2CCCCC2)c(Nc2nc3ccccc3n3cnnc23)c1 | 14.3% |
| Nc1cc(OC(=O)c2cccs2)nn1S(=O)(=O)c1ccc(F)cc1 | 5.67% |
| Cc1ccc(NC(=O)Cn2c(O)c(N=NC(=O)c3cc([N+](=O)[O-])ccc3O)c3ccccc32)cc1 | 45.8% |
| Cc1cc(C)n(-c2nc3ccccc3nc2N2CCC(C)CC2)n1 | 2.59% |
| Cc1cc(N2CCN(c3ccccc3)CC2)nc(N)n1 | -2.3% |
| Cc1cc(N2CCN(c3ccccc3)CC2)nc(-c2ccccc2)n1 | -10.3% |
| Cc1cc(Cl)nc(-n2nc(C)cc2C)n1 | -0.69% |
| O=c1cn[nH]c2ccccc12 | -1.28% |
| CCOc1cc(/C=N\NC(=O)C2C(=O)NCC2c2ccccc2)ccc1OC (stereo unspecified) | -8.61% |
| Cc1c(Br)ccc(NC(=O)CCN2C(=O)C3C4CCC(C4)C3C2=O)c1C (stereo unspecified) | -22.5% |
| CCOC(=O)c1c(N2C(=O)C3CC(C)=C(C)CC3C2=O)sc(C)c1C (stereo unspecified) | -1.38% |
| N#Cc1ccccc1NC(=O)CNc1ccc(Cl)c(C(F)(F)F)c1 | 1.74% |
| COc1ccc(NC(=O)CNc2ccc(C#N)cc2)cc1 | -4.76% |
| COc1ccc(NC(=O)CNc2cccc(C#N)c2)cc1Cl | -9.7% |
| COc1ccccc1NC(=O)CNc1ccc(F)c(Cl)c1 | -4.82% |
| Cc1noc(C)c1/C=N/Nc1ccccn1 | -11.2% |
| COC(=O)c1ccccc1NC(=O)c1sc(N)nc1C | -3.82% |
